Test results taken from PubChem BioAssay (EPA / NIEHS).
Inconclusive results are not listed. Activity calls are given as the source filed them. How the source made its calls: active means hit-call score of the fitted dose curve at least 0.9, where 1 is the maximum; inconclusive means response in the unintended direction; inactive means score below 0.9.

The molecules below were run against rat Constitutive Nitric Oxide Synthase (CNOS), Nos1 (gene 24598) (UniProt P29476) (assay: NVS_ENZ_rCNOS: NovaScreen (NVS) Enzymatic Assay for rat Constitutive Nitric Oxide Synthase (CNOS) (AID 2283236)).
Sequence of rat Constitutive Nitric Oxide Synthase (CNOS), Nos1 (gene 24598) (P29476 whole entry, looked up): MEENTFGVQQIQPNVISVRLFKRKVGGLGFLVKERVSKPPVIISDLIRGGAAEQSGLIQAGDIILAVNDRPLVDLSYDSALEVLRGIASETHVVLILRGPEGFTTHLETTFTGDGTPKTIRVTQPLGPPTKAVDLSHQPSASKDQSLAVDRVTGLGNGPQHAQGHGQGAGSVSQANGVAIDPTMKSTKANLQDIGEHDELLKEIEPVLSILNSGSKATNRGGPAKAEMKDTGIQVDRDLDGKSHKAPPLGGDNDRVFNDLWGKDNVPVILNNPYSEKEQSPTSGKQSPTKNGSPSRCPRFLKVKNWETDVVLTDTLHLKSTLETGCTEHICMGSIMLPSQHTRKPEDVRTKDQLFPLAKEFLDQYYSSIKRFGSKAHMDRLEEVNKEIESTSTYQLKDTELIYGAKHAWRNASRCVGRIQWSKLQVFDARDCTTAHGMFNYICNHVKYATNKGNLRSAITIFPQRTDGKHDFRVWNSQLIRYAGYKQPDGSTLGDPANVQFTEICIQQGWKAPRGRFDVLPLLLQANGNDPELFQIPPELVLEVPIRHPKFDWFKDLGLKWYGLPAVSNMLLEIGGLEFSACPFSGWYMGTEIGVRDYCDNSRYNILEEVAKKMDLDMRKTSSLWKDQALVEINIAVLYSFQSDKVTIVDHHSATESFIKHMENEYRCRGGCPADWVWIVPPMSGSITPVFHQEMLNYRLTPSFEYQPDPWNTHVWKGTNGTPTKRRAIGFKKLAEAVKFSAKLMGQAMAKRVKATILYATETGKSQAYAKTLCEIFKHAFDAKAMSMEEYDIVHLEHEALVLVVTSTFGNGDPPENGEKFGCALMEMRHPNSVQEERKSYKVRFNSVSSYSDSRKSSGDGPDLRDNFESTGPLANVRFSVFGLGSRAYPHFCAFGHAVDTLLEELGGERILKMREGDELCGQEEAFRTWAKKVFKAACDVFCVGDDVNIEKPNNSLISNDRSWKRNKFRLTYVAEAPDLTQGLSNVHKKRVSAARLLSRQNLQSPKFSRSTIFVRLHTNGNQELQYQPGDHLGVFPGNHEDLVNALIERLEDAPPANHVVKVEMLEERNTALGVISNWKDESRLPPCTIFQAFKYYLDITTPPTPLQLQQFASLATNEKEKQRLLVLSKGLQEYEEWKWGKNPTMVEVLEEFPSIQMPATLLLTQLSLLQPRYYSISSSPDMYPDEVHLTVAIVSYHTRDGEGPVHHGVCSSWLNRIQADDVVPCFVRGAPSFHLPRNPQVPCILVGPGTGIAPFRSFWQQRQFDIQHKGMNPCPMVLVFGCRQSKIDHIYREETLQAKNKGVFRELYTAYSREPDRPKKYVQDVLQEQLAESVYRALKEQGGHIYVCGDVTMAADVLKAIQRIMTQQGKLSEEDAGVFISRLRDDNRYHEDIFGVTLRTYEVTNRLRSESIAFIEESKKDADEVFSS
Procedure, shortened: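 Single 25 uM duplicate screen, then concentration series to 50 uM for chemicals meeting threshold. Rat brain membrane-derived CNOS activity detected radiometrically by filtration and scintillation counting, 1 h after compound addition; DMSO as baseline.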
With `CC(C)[C@H](C(=O)O[C@H](C#N)c1cccc(Oc2ccccc2)c1)c1ccc(Cl)cc1` the outcome was “inactive”. `COP(=O)(NC(C)=O)SC` (stereo unspecified) was tested, and the outcome was “inactive”. With `Nc1c(Cl)cc([N+](=O)[O-])cc1Cl` the outcome was “inactive”.

What follows are molecules tested on rat Monoamine Oxidase, MAO-A, Peripheral (MAOAP), gene 29253 (assay: NVS_ENZ_rMAOAP: NovaScreen (NVS) Enzymatic Assay for rat Monoamine Oxidase, MAO-A, Peripheral (MAOAP) (AID 2283237)).
Protocol: (§1) NVS_ENZ_rMAOAP is a biochemical, single-readout assay that uses extracted gene-proteins from Rat liver mitochondrial membranes in a tissue-based cell-free assay. Measurements were taken 1.17 hours after chemical dosing in a 96-well plate.NVS_ENZ_rMAOAP is one of one assay component(s) measured or calculated from the NVS_ENZ_rMAOAP assay. It is designed to make measurements of enzyme activity, a form of enzyme reporter, as detected with scintillation counting signals by Lysate-based radiodetection technology.Data from the assay component NVS_ENZ_rMAOAP was analyzed into 1 assay endpoint. This assay endpoint, NVS_ENZ_rMAOAP, was analyzed in the positive analysis fitting direction relative to DMSO as the negative control and baseline of activity. Using a type of enzyme reporter, loss-of-signal activity can be used to understand changes in the enzymatic activity as they relate to the gene Maoa. Furthermore, this assay endpoint can be referred to as a primary readout, because this assay has produced multiple assay endpoints where this one serves a enzymatic activity function. To generalize the intended target to other relatable targets, this assay endpoint is annotated to the oxidoreductase intended target family, where the subfamily is monoamine oxidase.
Binding assays used specific radioligands (tritiated, iodinated) with non-radioactive competitive displacement ligands in agonist or antagonist protocols (as indicated) and various reference compounds and inhibitors to titrate specific binding to receptors and transporters. Most enzyme assays (CYPs, kinases, phosphatases, proteases, HDACs) used recombinant protein and specific substrates (fluorescence mostly, some colorimetric and radioactive) and inhibitors, followed by a biochemical separation of substrate and product. All assays for the biochemical HTS were initially run in duplicate at a single concentration (10 uM for CYP450 assays and 25 uM for all others). […] Each assay was run with positive and negative controls, and concurrent controls on every plate. The follow-up (secondary) screen tested active chemical-pairs in concentration series, as well as a few additional assays not tested in the primary screen, some selected negative inactives, and several cases re-run in the concentration series for confirmatory purposes.
In the case of `C[Si](Cn1cncn1)(c1ccc(F)cc1)c1ccc(F)cc1`, the AC50 is reported as 25 µM (active). With `Nc1c(Cl)cc([N+](=O)[O-])cc1Cl` the AC50 was 18 µM (active). `CN(C)C(=O)Nc1cccc(C(F)(F)F)c1` was tested, and the AC50 was 25 µM (active).

Each molecule was assayed against rat Monoamine Oxidase, MAO-B, Central (MAOBC), Maob (gene 25750) (UniProt P19643) (assay: NVS_ENZ_rMAOBC: NovaScreen (NVS) Enzymatic Assay for rat Monoamine Oxidase, MAO-B, Central (MAOBC) (AID 2283238)).
Sequence of rat Monoamine Oxidase, MAO-B, Central (MAOBC), Maob (gene 25750) (P19643 whole entry, looked up): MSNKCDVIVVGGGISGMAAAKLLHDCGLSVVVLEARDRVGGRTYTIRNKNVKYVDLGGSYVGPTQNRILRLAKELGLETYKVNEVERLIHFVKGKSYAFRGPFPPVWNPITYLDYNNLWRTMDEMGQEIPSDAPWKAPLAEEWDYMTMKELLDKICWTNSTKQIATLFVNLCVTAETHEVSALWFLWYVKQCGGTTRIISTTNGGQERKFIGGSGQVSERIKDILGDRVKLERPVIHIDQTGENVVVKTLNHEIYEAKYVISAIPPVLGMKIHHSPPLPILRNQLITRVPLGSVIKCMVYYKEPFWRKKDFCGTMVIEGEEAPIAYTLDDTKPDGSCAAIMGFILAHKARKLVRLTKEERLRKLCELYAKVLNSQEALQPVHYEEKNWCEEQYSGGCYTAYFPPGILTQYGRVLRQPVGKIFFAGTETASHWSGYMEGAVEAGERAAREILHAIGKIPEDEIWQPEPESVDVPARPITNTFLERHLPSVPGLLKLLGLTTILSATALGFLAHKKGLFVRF
Procedure, shortened: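 Cell-free radiometric assay, rat brain lysate. Read-out: scintillation counts, 1.17 h post-dosing. Screen 25 uM in duplicate; actives (e.g. ≥30% inhibition) then singleton concentration-response, max 50 uM. Activity loss fitted relative to DMSO.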
`CSc1nnc(C(C)(C)C)c(=O)n1N` was tested, and the AC50 was 16.8 µM (active). In the case of `Nc1c(Cl)cc([N+](=O)[O-])cc1Cl`, the AC50 is reported as 15.3 µM (active). In the case of `CSC1=N[C@@](C)(c2ccccc2)C(=O)N1Nc1ccccc1`, the outcome is reported as “inactive”.

These molecules were tested against sheep Cyclooxygenase-1 (Cox1), PTGS1 (gene 443551) (UniProt P05979) (assay: NVS_ENZ_oCOX1: NovaScreen (NVS) Enzymatic Assay for sheep Cyclooxygenase-1 (Cox1) (AID 2283239);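 further: actives reduce cyclooxygenase activity so potencies are for inhibitors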).
Sequence of sheep Cyclooxygenase-1 (Cox1), PTGS1 (gene 443551) (P05979 whole entry, looked up): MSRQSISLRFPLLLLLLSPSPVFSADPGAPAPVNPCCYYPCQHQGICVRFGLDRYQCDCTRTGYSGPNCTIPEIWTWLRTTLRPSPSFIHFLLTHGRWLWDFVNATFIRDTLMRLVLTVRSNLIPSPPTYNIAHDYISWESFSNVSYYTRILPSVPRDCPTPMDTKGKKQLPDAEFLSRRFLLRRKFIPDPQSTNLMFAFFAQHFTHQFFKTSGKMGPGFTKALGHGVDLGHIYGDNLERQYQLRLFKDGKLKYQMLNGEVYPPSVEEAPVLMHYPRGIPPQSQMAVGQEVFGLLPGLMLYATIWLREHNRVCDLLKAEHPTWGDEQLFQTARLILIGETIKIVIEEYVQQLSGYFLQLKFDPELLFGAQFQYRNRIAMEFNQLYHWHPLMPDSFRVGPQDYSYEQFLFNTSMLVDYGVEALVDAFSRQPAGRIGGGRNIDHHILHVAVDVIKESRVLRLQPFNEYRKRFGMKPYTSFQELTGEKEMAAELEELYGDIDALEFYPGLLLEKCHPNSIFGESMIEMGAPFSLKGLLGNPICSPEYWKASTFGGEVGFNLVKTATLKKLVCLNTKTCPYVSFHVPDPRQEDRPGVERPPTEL
Procedure, shortened: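 Colorimetric enzyme readout using sheep seminal-vesicle cyclooxygenase-1, measured 0.66 h post-dosing. Single-concentration duplicates at 25 uM first, then concentration series for actives, with DMSO as baseline and plate controls.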
For `CC(C)=CC1C(C(=O)OCN2C(=O)C3=C(CCCC3)C2=O)C1(C)C` (stereo unspecified), the AC50 was 4.96 µM (active). For `CCCCOC(=O)c1ccccc1C(=O)O`, the outcome was “inactive”. For `CCCSP(=O)(OCC)SCCC`, the outcome was “inactive”.

Each molecule was assayed against rat Monoamine Oxidase, MAO-B, Peripheral (MAOBP), Maob (gene 25750) (UniProt P19643) (assay: NVS_ENZ_rMAOBP: NovaScreen (NVS) Enzymatic Assay for rat Monoamine Oxidase, MAO-B, Peripheral (MAOBP) (AID 2283242)).
Sequence of rat Monoamine Oxidase, MAO-B, Peripheral (MAOBP), Maob (gene 25750) (P19643 whole entry, looked up): as the sequence (P19643 whole entry, looked up) above
Protocol: as §1, with “NVS_ENZ_rMAOBP” for “NVS_ENZ_rMAOAP”, “brain” for “liver mitochondrial membranes”, “plate.NVS_ENZ_rMAOBP” for “plate.NVS_ENZ_rMAOAP”, “NVS_ENZ_rMAOBP,” for “NVS_ENZ_rMAOAP,”, “Maob.” for “Maoa.”
Binding assays used specific radioligands (tritiated, iodinated) with non-radioactive competitive displacement ligands in agonist or antagonist protocols (as indicated) and various reference compounds and inhibitors to titrate specific binding to receptors and transporters. Most enzyme assays (CYPs, kinases, phosphatases, proteases, HDACs) used recombinant protein and specific substrates (fluorescence mostly, some colorimetric and radioactive) and inhibitors, followed by a biochemical separation of substrate and product. All assays for the biochemical HTS were initially run in duplicate at a single concentration (10 uM for CYP450 assays and 25 uM for all others). Assay-chemical combinations meeting a pre-defined threshold (e.g., 30% inhibition and other criteria defined below) were then run in singleton concentration-response format with maximum concentration of 20 uM for CYPs and 50 uM for all others. Each assay was run with positive and negative controls, and concurrent controls on every plate. The follow-up (secondary) screen tested active chemical-pairs in concentration series, as well as a few additional assays not tested in the primary screen, some selected negative inactives, and several cases re-run in the concentration series for confirmatory purposes.
`CC(C1CC1)C(O)(Cn1cncn1)c1ccc(Cl)cc1` (stereo unspecified) was tested, and the outcome was “inactive”. With `CSc1nnc(C(C)(C)C)c(=O)n1N` the outcome was “inactive”. For `Nc1c(Cl)cc([N+](=O)[O-])cc1Cl`, the AC50 was 39.8 µM (active). With `Cc1nn(-c2cc(NS(C)(=O)=O)c(Cl)cc2Cl)c(=O)n1C(F)F` the outcome was “inactive”. `Nc1nc(N)nc(NC2CC2)n1` was tested, and the outcome was “inactive”. With `O=c1ccc(=O)[nH][nH]1` the outcome was “inactive”.

These molecules were tested on rat Monoamine Oxidase, MAO-A, Central (MAOAC), gene 29253 (assay: NVS_ENZ_rMAOAC: NovaScreen (NVS) Enzymatic Assay for rat Monoamine Oxidase, MAO-A, Central (MAOAC) (AID 2283243);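 further: potency refers to inhibition seen as signal drop below DMSO baseline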).
Procedure, shortened: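 Scintillation read-out of MAO-A activity in rat brain lysate, 1.5 h post-dosing. Primary single-concentration screen: 25 uM, duplicate; actives re-tested in concentration series. DMSO = negative control/baseline.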
In the case of `CC1(C(=O)Nc2ccc(O)c(Cl)c2Cl)CCCCC1`, the outcome is reported as “inactive”. `C[Si](Cn1cncn1)(c1ccc(F)cc1)c1ccc(F)cc1` was tested, and the AC50 was 34 µM (active). For `Nc1c(Cl)cc([N+](=O)[O-])cc1Cl`, the AC50 was 15.6 µM (active). In the case of `CCc1cccc(C)c1N(C(=O)CCl)C(C)COC` (stereo unspecified), the outcome is reported as “inactive”. With `CN(C)C(=O)Nc1cccc(C(F)(F)F)c1` the AC50 was 29.7 µM (active).

These molecules were tested against Adenosine receptor A1 (Bos taurus) (UniProt P28190) (assay: NVS_GPCR_bAdoR_NonSelective: NovaScreen (NVS) G Protein-Coupled Receptor Assay for bovine Adenosine Receptor (AdoR), Non-selective Binding (AID 2283244)).
Sequence of Adenosine receptor A1 (Bos taurus) (P28190 whole entry, looked up): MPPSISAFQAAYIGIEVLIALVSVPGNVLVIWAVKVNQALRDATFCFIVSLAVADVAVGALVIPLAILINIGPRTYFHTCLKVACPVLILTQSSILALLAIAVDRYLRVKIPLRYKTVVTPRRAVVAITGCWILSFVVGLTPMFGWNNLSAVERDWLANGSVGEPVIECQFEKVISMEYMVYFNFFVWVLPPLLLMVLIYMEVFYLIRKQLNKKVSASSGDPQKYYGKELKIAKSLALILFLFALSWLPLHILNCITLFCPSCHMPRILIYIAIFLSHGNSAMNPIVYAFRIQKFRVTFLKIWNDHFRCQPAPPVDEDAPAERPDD
Procedure, shortened: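 Cell-free binding with membranes from bovine striatum: radioligand displaced by test chemical, read after 1 h by filtration and scintillation. Single-point 25 uM duplicate primary, 50 uM top concentration in follow-up curves, DMSO baseline.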
`CCNc1nc(Cl)nc(NC(C)(C)C#N)n1` was tested, and the AC50 was 13.3 µM (active). For `Cc1cc(C2CC2)nc(Nc2ccccc2)n1`, the AC50 was 25 µM (active). `CSc1nc(NC(C)C)nc(NC(C)C)n1` was tested, and the AC50 was 5.37 µM (active).
